Measurements as given in PubChem BioAssay (NCI).
About 83,000 compounds went through this panel and 20% of them were active in at least one assay; those are over-represented in the sample as a whole.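 Interpretation: 100, growth as untreated; towards 0, rising growth inhibition; 0, no net growth; 0 to -100, cell death. Compounds scoring below 10 were considered active.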 Values without a mark were called inactive. Activity calls are given as the source filed them.

Assays:
Experiment in all cases: NCI-60 one-dose screen, 48 h (100 = growth as untreated, 0 = no growth, -100 = all killed)
Settings in all cases: 10 µM unless noted
DU-145 prostate = test system: DU-145 prostate
K-562 leukemia = test system: K-562 leukemia
MALME-3M melanoma = test system: MALME-3M melanoma
MDA-MB-231 breast = test system: MDA-MB-231 breast
RXF 393 renal = test system: RXF 393 renal
SF-268 CNS = test system: SF-268 CNS
SF-295 CNS = test system: SF-295 CNS
UACC-257 melanoma = test system: UACC-257 melanoma
M14 melanoma = test system: M14 melanoma
HCT-15 colon = test system: HCT-15 colon
HT29 colon = test system: HT29 colon
SNB-75 CNS = test system: SNB-75 CNS
SNB-19 CNS = test system: SNB-19 CNS
U251 CNS = test system: U251 CNS
PC-3 prostate = test system: PC-3 prostate
SK-MEL-5 melanoma = test system: SK-MEL-5 melanoma
UACC-62 melanoma = test system: UACC-62 melanoma
LOX IMVI melanoma = test system: LOX IMVI melanoma
SK-MEL-28 melanoma = test system: SK-MEL-28 melanoma

Structure (SMILES) | growth (DU-145 prostate) | growth (K-562 leukemia) | growth (MALME-3M melanoma) | growth (MDA-MB-231 breast) | growth (RXF 393 renal) | growth (SF-268 CNS) | growth (SF-295 CNS) | growth (UACC-257 melanoma) | growth (M14 melanoma) | growth (HCT-15 colon) | growth (HT29 colon) | growth (SNB-75 CNS) | growth (SNB-19 CNS) | growth (U251 CNS) | growth (PC-3 prostate) | growth (SK-MEL-5 melanoma) | growth (UACC-62 melanoma) | growth (LOX IMVI melanoma) | growth (SK-MEL-28 melanoma)
C=C1CCC2C3(C)COC(c4ccccc4Br)OC3CCC2(C)C1C/C=C1/C(=O)OCC1OC(C)=O (centres undefined) | 21.4% | -43% (active) | -44.6% (active) | -37.1% (active) | -57.2% (active) | -13.4% (active) | 27.6% | -41.6% (active) | -36.7% (active) | -36.2% (active) | -46.2% (active) | -25.3% (active) | 102% | -95.9% (active) | -17.1% (active) | -57.1% (active) | -18.4% (active) | -92% (active) | -52.9% (active)
CN(C)CCCC(=O)Nc1ccc(Cn2nnc3c2C(=O)c2nnn(Cc4ccc(NC(=O)CCCN(C)C)cc4)c2C3=O)cc1 | 86% | 70.1% | -33.4% (active) | 3.74% (active) | 90.8% | 80.6% | 77.8% | 47.9% | 85.8% | 94.5% | 10.5% | -94.9% (active) | 82.7% | 90.2% | 88.1% | 50.3% | 75.7% | 6.92% (active) | 56.5%
C=C1CC[C@@H]2[C@](C)(COC(C)=O)[C@H](OC(C)=O)CC[C@@]2(C)[C@@H]1CC(Nc1ccc(S(=O)(=O)Nc2nc(C)cc(C)n2)cc1)C1=CCOC1=O (some centres undefined) | 82.3% | 19.1% | 96.3% | 107% | 85.1% | 93.3% | 97% | 67.9% | 63.8% | 49.2% | 46.2% | 44.6% | 100% | 48.2% | 65.2% | 74.2% | 32.9% | -60.6% (active) | 83.5%
O=C(CO[N+](=O)[O-])Nc1ccc(C(=O)/C=C/c2ccc3c(c2)OCO3)cc1 | 96.7% | 59.1% | 116% | 87.4% | 107% | 82.4% | 74.6% | 92.9% | 81.8% | 76.7% | 30.1% | 86.3% | 104% | 57.3% | 61.4% | 90.8% | 96% | 21.5% | 104%
O=c1[nH]c(-c2ccccn2)nc2sc3c(c12)CCCCC3 | 48.8% | 21.4% | 75.3% | 52.4% | 70.4% | 47.6% | 33.1% | 73.4% | 43.3% | 34.3% | 36.9% | 80.9% | 46.1% | 17.1% | 44.2% | 44.5% | 20.2% | 8.61% (active) | 45.2%
CCOC(=O)CC(=O)c1c(C)cc(C)cc1C | 110% | 112% | 113% | 103% | 100% | 107% | 103% | 112% | 99.6% | 98.2% | 87.7% | 112% | 96.2% | 105% | 103% | 100% | 96.9% | 98.5% | 118%
CC(=O)Oc1ccc(Nc2c3ccccc3nc3ccccc23)cc1 | 8.74% (active) | 6.78% (active) | -33.2% (active) | 23.6% | -2.55% (active) | 22% | -21.8% (active) | -25.7% (active) | 20.7% | 1.67% (active) | -38.4% (active) | 2.16% (active) | 16.1% | 8.7% (active) | 7.48% (active) | -73.2% (active) | -45.3% (active) | -34.8% (active) | 25.8%
O=C(O)c1ccc(=O)[nH]n1 | 135% | 102% | 120% | 103% | 122% | 125% | 109% | 105% | 107% | 101% | 123% | 98.4% | 102% | 109% | 103% | 110% | 98.2% | 96.2% | 109%
COc1ccc(C(=O)/C=C/c2cc3ccccc3[nH]c2=O)cc1 | -26.7% (active) | 16.7% | 74.2% | 56.3% | 16.6% | 28.9% | 48.9% | 59.1% | 59.6% | 46.4% | 6.09% (active) | 2% (active) | 70.5% | 31.7% | 32.3% | 72.5% | 67.7% | 10.2% | 88.2%
COc1ccc(C2Nc3ccccc3-n3cccc32)cc1 (centres undefined) | 111% | 105% | 100% | 78.7% | 111% | 98.7% | 92.4% | 98.9% | 99.3% | 92.9% | 108% | 105% | 97.8% | 98% | 71.7% | 93.1% | 81.9% | 97.3% | 106%
CC/C(Cc1ccccc1)=C(/c1ccc(O)cc1)c1ccc(OCCN2CCCC2)cc1 | -18.6% (active) | -10.1% (active) | -72.5% (active) | -60.8% (active) | -65% (active) | 9.94% (active) | -63.1% (active) | -65.8% (active) | -70.5% (active) | -56.2% (active) | -57% (active) | -22.6% (active) | 0.126% (active) | -89.1% (active) | -32.2% (active) | -100% (active) | -77.7% (active) | -100% (active) | -84.5% (active)
Oc1ccc2c(=S)cc(-c3ccc(Br)cc3)oc2c1O | 25.5% | 20.7% | 38.3% | 3.73% (active) | 33.4% | 9.4% (active) | 100% | 67.5% | 12.3% | 8.03% (active) | 63.9% | 71.4% | 6.8% (active) | -7.83% (active) | -2.05% (active) | 10.9% | 8.09% (active) | 1.22% (active) | 51.4%
CC1=C(NCCN2CCCC2)C(=O)c2c(OCc3ccc(F)c(Cl)c3)cccc2C1=O | 84.3% | 17% | 44.3% | 59.1% | 71.8% | 70.5% | 45.6% | -63.9% (active) | -73.7% (active) | 49.1% | 20.5% | 69.9% | 93% | 57.8% | 60.3% | 59% | 91.7% | 12.9% | -53.4% (active)
O=C(CN1CCOCC1)Nc1ccc(Cn2nnc3c2C(=O)c2nnn(Cc4ccc(NC(=O)CN5CCOCC5)cc4)c2C3=O)cc1 | -76.7% (active) | 0.148% (active) | -81.6% (active) | -9.32% (active) | -18.7% (active) | -5.75% (active) | -44.9% (active) | -95.2% (active) | -90.4% (active) | 70.8% | -37.3% (active) | -87.4% (active) | -15% (active) | -92.1% (active) | 5.89% (active) | -86.9% (active) | -77.3% (active) | -25.1% (active) | -34.6% (active)
CCCCCCCCCCCCCCCCCCSC1=CC(=O)C(OC)=C(OC)C1=O | 113% | 82.2% | 112% | 93.5% | 97.7% | 110% | 97.9% | 90.8% | 74.6% | 98.7% | 107% | 95.1% | 91.9% | 76.4% | 52% | 86.3% | 77% | 45.9% | 97.3%
N#Cc1c2c(nc3n[nH]c(N)c13)CCCC2 | 121% | 97.7% | 115% | 106% | 92.9% | 101% | 101% | 101% | 104% | 105% | 104% | 85.6% | 112% | 99.3% | 109% | 118% | 101% | 102% | 122%
